Shown are actives, neighbours in structure and some others; about 2.5% of the full set was active somewhere.
Cruzain inh Det: cruzain (T. cruzi) inhibition with detergent | 0.43% of 200,000 active | Potency, µM, without a hit: max response, negative = inhibition, actives largely listed as inhibitors | P25779 | AID 1478 | purified cruzain, Z-FR-AMC fluorescence, 0.01% Triton;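 note: plate controls were neutral wells for no effect and buffer without enzyme for full effect; nearly all actives have a fitted effect of over 40% in size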
Target sequence (P25779 123-467 limits assumed): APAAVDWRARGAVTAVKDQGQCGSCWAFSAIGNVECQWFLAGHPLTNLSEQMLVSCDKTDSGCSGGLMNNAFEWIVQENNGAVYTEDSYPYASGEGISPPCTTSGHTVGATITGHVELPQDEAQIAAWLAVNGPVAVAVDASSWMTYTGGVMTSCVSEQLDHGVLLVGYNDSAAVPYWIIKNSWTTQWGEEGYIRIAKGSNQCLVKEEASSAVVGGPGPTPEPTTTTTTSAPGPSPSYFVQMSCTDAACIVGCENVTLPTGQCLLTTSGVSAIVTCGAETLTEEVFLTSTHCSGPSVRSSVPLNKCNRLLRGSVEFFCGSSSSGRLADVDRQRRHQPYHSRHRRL
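Read-out: AMC fluorescence (360 nm excitation, 450 nm emission), four reads over 2 min, first-to-third difference used. Conditions: cruzain 1.5 nM, Z-FR-AMC 2 uM, pH 5.5 acetate, 5 mM DTT, 0.01% Triton X-100.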
Cruzain noTriton: blocks cruzain activity in detergent-free assay; AID 1476; P25779; purified cruzain, Z-FR-AMC fluorescence, no detergent; 2.3% of 200,000 active; Potency, µM, without a hit: max response, negative = inhibition, hits mostly inhibitors;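 note: plate controls were enzyme without inhibitor for no effect and buffer without enzyme for full effect; nearly all actives have a fitted effect of over 40% in size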
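Purified cruzain at 1.5 nM, pre-incubated 15 min with compound at room temperature in 100 mM sodium acetate pH 5.5, 5 mM DTT, 0.00005% Triton X-100. Reaction started with 2 uM Z-FR-AMC; AMC fluorescence increase over 60 s gives rate.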
Papain counter: papain (Carica papaya) inhibition counter-screen; shares compounds with Cruzain inh Det; Potency, µM, inactives show max response, negative = inhibition, actives largely listed as inhibitors; 41% of 410 active; purified papain, Z-FR-AMC fluorescence cleavage;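 note: 0% = no-compound wells and -100% = no-enzyme wells; nearly all actives have a fitted effect of over 35% in size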
Target sequence (P00784 whole entry, looked up): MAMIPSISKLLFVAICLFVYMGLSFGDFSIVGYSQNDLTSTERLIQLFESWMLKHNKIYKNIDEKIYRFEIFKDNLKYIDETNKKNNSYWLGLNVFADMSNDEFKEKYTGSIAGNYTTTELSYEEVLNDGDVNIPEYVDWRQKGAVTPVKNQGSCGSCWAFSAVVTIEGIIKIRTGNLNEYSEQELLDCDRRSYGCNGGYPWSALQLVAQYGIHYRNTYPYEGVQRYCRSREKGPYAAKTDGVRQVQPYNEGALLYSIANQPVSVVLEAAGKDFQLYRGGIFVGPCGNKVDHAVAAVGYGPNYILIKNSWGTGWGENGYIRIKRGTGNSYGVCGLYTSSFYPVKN
Numbers without * were called inactive; ? = inconclusive; nt = no result given. Calls come from the whole dose curve; as a rule, active = well fitted curve in the direction sought with a large enough effect; inconclusive = small, poorly fitted or top-dose-only effect, or another doubt; inactive = no such curve, though single readings can be large; an effect the other way counts as inactive or inconclusive. Potency is the fitted concentration of half-maximal effect.

SMILES | Cruzain inh Det | Cruzain noTriton | Papain counter
COc1ccc(OC)c(-c2nc3c(C#N)c[nH]n3c2NC2CCCCC2)c1 | -3.7% | ? | nt
N#CCCn1cnc2c1NC=NC2Cl (stereo unspecified) | -2.1% | -7.1% | nt
CCOc1nc(C#N)nc(N(c2ccccc2)c2ccccc2)n1 | nt | nt | -8.0%
CCOC(=O)[C@H](CCc1ccccc1)N[C@@H](C)C(=O)N1[C@H](C(=O)O)C[C@H]2CCCC[C@@H]21 | 1.9% | ? | 11.2%
CCc1ccc2[nH]c(=O)c(CN(Cc3ccco3)Cc3nnnn3Cc3ccco3)cc2c1 | nt | nt | -18.9%
Cc1ccc2[nH]c(=O)c(CN(Cc3ccccc3)Cc3nnnn3Cc3ccco3)cc2c1 | nt | nt | -12.9%
NC(=O)CC[C@H](NC(=O)c1ccc(F)cc1)C(=O)OCC(=O)Nc1c(F)c(F)c(F)c(F)c1F | 28.2µM* | 12.6µM* | nt
CC1CCN(c2oc(-c3cccc4ccccc34)nc2C#N)CC1 | 31.6µM* | ? | 39.8µM*
Cc1nc(SC(C)C(=O)Nc2ccccc2Cl)cc(-c2ccccc2)n1 (stereo unspecified) | -4.5% | -4.4% | nt
O=c1c2ccccc2sc2nc(C3CCCCC3)n(Cc3ccco3)c(=O)c12 | 15.8µM* | -22.3% | -14.0%
Cc1ccc(OCCCn2c(CCNC(=O)C3CCCCC3)nc3ccccc32)cc1 | nt | nt | 25.1µM*
O=c1oc2ccccc2cc1-c1csc(Cc2nc(-c3ccc(Br)cc3)cs2)n1 | 2.4% | 3.16µM* | 19.6%
Fc1ccc(Nc2nc3ccccc3n3cnnc23)c(F)c1 | -4.2% | 16.1% | nt
Cc1c(Cc2ccccc2)sc(N)c1C(N)=O | -5.7% | ? | nt
O=C(c1ccc(Br)cc1)N(Cc1ccco1)c1ccccn1 | -3.3% | -7.1% | nt
Cc1ccc2nc(NC(=O)c3cccs3)sc2c1 | 0.4% | -8.0% | nt
CCn1c(=O)cc(SCC(=O)NCCc2ccc(OC)cc2OC)c2ccccc21 | -0.4% | 6.4% | nt
COc1ccc(CNC(=S)N/N=C/c2ccc(OC)c(OC)c2)cc1 | -5.9% | 10.3% | nt
O=C(CSc1nccn1Cc1ccc2c(c1)OCO2)Nc1ccccc1F | -3.3% | -7.2% | nt
CCCCNC(=O)Cn1c(SCc2cccc(F)c2)nc2ccncc21 | nt | nt | -10.3%
O=C(Nc1ccc(-n2nncc2-c2ccccc2)cc1)c1ccccc1 | nt | nt | 4.8%
CC[C@@H](C)[C@H](NC(=O)OC(C)(C)C)c1nnc(S(=O)(=O)Cc2cc(C)ccc2C)o1 | 8.91µM* | 15.8µM* | 15.8µM*
COc1cc(C(=O)NC2(C(F)(F)F)C(=O)NC(C)=C2C#N)cc(OC)c1OC (stereo unspecified) | -1.2% | 0.4% | nt
O=c1cc(-c2cccs2)oc2ccc(Cl)cc12 | -2.6% | 0.2% | nt
Cc1ccc(C(=O)N2CCN(c3ccccc3F)CC2)cc1NC(=O)c1nsc2ccccc12 | -1.8% | -26.1% | nt
SMILES | Cruzain inh Det | Cruzain noTriton | Papain counter
O=C(COC(=O)/C=C/c1ccc(OC(F)F)cc1)Nc1ccc(S(=O)(=O)N2CCCC2)cc1 | -3.5% | -0.9% | nt
CCNC(=O)COc1ccc(Br)cc1Cl | 7.7% | 13.6% | nt
CCOC(=O)c1c(C)[nH]c(C=O)c1Cc1cccc(Cl)c1 | -7.9% | -6.2% | nt
COc1ccc(-c2nsc(NC(=O)c3ccccc3Br)n2)cc1 | -4.3% | 12.0% | nt
Cc1ccc2[nH]c(=O)c(CN(Cc3ccco3)Cc3nnnn3Cc3ccco3)cc2c1 | nt | nt | -3.0%
COc1ccccc1Cn1c(=O)c2ccccc2n2c(SCc3csc(C)n3)nnc12 | -3.2% | 2.8% | nt
CCc1ccc(S(=O)(=O)N(C(=O)Oc2ccccc2)c2ccc3oc(C)c(C(=O)OC)c3c2)cc1 | -2.4% | ? | nt
Cc1noc(C)c1C(=O)N1CCC[C@@]2(CCN(c3ccccn3)C2)C1 | -2.7% | -5.0% | nt
COC(=O)Sc1nc(N2CCOCC2)c2c(c1C#N)CC(C)(C)OC2 | 10µM* | 15.8µM* | 15.8µM*
O=S(=O)(Nc1ccc(-c2ccc(N3CCCC3)nn2)cc1)c1cc(F)ccc1F | -6.6% | -5.0% | nt
COc1ccc(OC)c(NC(=O)c2cc(-c3ccc(C)cc3O)n[nH]2)c1 | -1.7% | -24.5% | nt
COc1ccc(OCc2nc3c4c(-c5ccc(OC)cc5)c(-c5ccc(OC)cc5)oc4ncn3n2)cc1 | -1.2% | -7.1% | nt
O=C(CSc1nc2c(cnn2-c2ccc(F)cc2)c(=O)[nH]1)N1CCCCC1 | -2.2% | -13.0% | nt
CCOc1cc(/C=N/NC(N)=O)cc(Br)c1OCc1ccccc1 | 4.0% | -3.2% | nt
CCOC(=O)c1sc(NC(=O)CSc2nncs2)c(C(=O)OCC)c1C | -8.9% | ? | nt
Cc1ccc(Cl)cc1Nc1nn2c(=O)c3ccc(C(=O)Nc4ccc(F)cc4)cc3nc2s1 | -1.6% | 4.3% | nt
O=C(COC(=O)CNC(=O)C1CCCCC1)NC1CC1 | nt | nt | 25.1µM*
COc1ccc2oc(=O)c(-c3nnc(-c4ccc(C)cc4)o3)cc2c1 | 11.2% | -6.8% | nt
N#Cc1nc(N2CCCCC2)nc(N(c2ccccc2)c2ccccc2)n1 | nt | nt | 2.82µM*
CCOc1ccccc1-n1nnc(-c2nc(-c3ccccc3C)no2)c1C | 3.1% | -6.9% | nt
COc1ccc(C(=O)c2cn(Cc3ccccc3F)c3cc4c(cc3c2=O)OCCO4)cc1OC | -4.8% | ? | nt
CCOC(=O)c1sc(NC(=O)CSc2nc3c(cc2C#N)CCCCCC3)c(C#N)c1C | -3.1% | ? | nt
COc1nc(C#N)nc(N2CCCCC2)n1 | nt | nt | 2.24µM*
Cc1ccc(CNC(=O)CCc2c(C)c3cc4c(C)coc4cc3oc2=O)cc1 | 2.1% | 1.5% | nt
Cc1ccccc1Nc1c(-c2cc(Br)ccc2F)nc2ccccn12 | -0.7% | -4.8% | nt
SMILES | Cruzain inh Det | Cruzain noTriton | Papain counter
CNS(=O)(=O)c1cccc(C(=O)OCc2csc(-c3ccccc3)n2)c1 | -6.6% | -2.8% | nt
O=C(Nc1ccccc1)Nc1nnc(CSCc2ccccc2Cl)s1 | -2.8% | ? | nt
O=C1c2ccccc2C(Nc2cccnc2)N1Cc1ccc2c(c1)OCO2 (stereo unspecified) | -0.8% | -2.3% | nt
CCC1CN(C(=O)Nc2cccc3c2CCCC3)c2ccccc2O1 (stereo unspecified) | -0.3% | 15.6% | nt
CCOC(=O)CNC(=O)C1CCCCC1 | nt | nt | -17.6%
O=C(Nc1cccc(F)c1)N1CC[C@@]2(CCCN(C(=O)c3cc(C(F)(F)F)cc(C(F)(F)F)c3)C2)C1 | -8.4% | ? | nt
CCOc1ccccc1NC(=O)C(C)Sc1nc2c(c(=O)[nH]1)CCCC2 (stereo unspecified) | -3.0% | 19.4% | nt
CC(=O)c1nnn(-c2nc(C#N)nc(N3CCOCC3)n2)c1C | nt | nt | -6.8%
N#Cc1nc(N2CCCCC2)nc(N2CCOCC2)n1 | 0.891µM* | 1µM* | 1µM*
CCc1ccc(CSc2nc(-c3ccccc3F)nc3c2Cc2c(CO)cnc(C)c2O3)cc1 | -1.6% | 7.1% | nt
Cc1cccn2c(=O)c3cc(C#N)c(=O)n(-c4nnc(SCc5ccccc5F)s4)c3nc12 | 1.7% | -1.5% | nt
CCOc1ccc(Br)cc1C1C(C(=O)Nc2ccccc2OC)=C(C)Nc2nnnn21 (stereo unspecified) | -1.1% | 9.0% | nt
COc1ccc(/C=N/NS(=O)(=O)c2ccccc2)cc1OC(=O)c1ccc(C)cc1 | -0.4% | ? | nt
CNC(=O)c1ccc2nc(-c3ccccc3)c(-c3ccccc3)nc2c1 | nt | nt | -19.6%
COc1ccc(NC(=O)Cn2c(=O)n(-c3ccc(OC)cc3)c(=O)c3sc4ccccc4c32)cc1 | 4.4% | 1.2% | nt
O=C(CN1C(=O)COc2ccc(S(=O)(=O)N3CCCCCC3)cc21)N1CCN(c2ccc(Cl)cc2)CC1 | 1.8% | 3.8% | nt
O=C(CCN1C(=O)COc2ccccc21)NCc1ccco1 | 0.9% | -6.7% | nt
Cc1ccc(C(=O)/C=C/c2cn(CC(O)CN3CCc4ccccc43)c3ccccc23)cc1 (stereo unspecified) | -4.2% | 10µM* | nt
Cc1ccc(C(=O)OCc2cc(=O)n3nc(CC(C)C)sc3n2)cc1 | 8.4% | 0.1% | nt

Compound activity as filed in PubChem.
